Source: PubChem BioAssay AID1159580 (chemical genetic matrix, 2015)
The campaign covered roughly 5,500 compounds. About 2,000 (36%) were called active. About 18% were inconclusive and are not listed. Cut-off read from the data, not from the text of the source: active = normalized growth mostly below about 0.91 (no sharp cut-off); inconclusive = no clear call, values can overlap the other calls; inactive = mostly above about 0.92. This is one part of the list.

Assay: chemical genetic growth profiling, strain panel (AID 1159580);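 note: tested at 20 µM; growth read once vehicle control cultures reached saturation at 30 °C; 1 = growth at the plate median or of vehicle wells; lower values mean less growth of the strain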
Settings: growth OD

Measured: normalized growth

CC1Cc2ccccc2N1NC(=O)c1ccc(Cl)c(S(N)(=O)=O)c1 (centres undefined)
inactive: S. cerevisiae deletion strains, locus YJR043C, strain POL32, active compounds read low 1.02 | S. cerevisiae deletion strains, locus YJR066W, strain TOR1, active compounds read low 0.94 | S. cerevisiae deletion strains, locus YJR075W, strain HOC1, active compounds read low 1.01 | S. cerevisiae deletion strains, locus YKL009W, strain mrt4, active compounds read low 1.01 | S. cerevisiae deletion strains, locus YKL068W, active compounds read low 0.994 | S. cerevisiae deletion strains, locus YKL085W, strain MDH1 (second series), active compounds read low 0.988 | S. cerevisiae deletion strains, locus YKL085W, strain MDH1, active compounds read low 0.988 | S. cerevisiae deletion strains, locus YKL160W, strain elf1, active compounds read low 0.991 | S. cerevisiae deletion strains, locus YKR001C, strain vps1, active compounds read low 1.01 | S. cerevisiae deletion strains, locus YKR026C, strain gcn3, active compounds read low 0.997 | S. cerevisiae deletion strains, locus YKR091W, strain srl3, active compounds read low 0.997 | S. cerevisiae deletion strains, locus YLL001W, strain dnm1, active compounds read low 0.994 | S. cerevisiae deletion strains, locus YLL026W, active compounds read low 0.999 | S. cerevisiae deletion strains, locus YLL041C, strain sdh2, active compounds read low 0.998 | S. cerevisiae deletion strains, locus YLR027C, strain aat2, active compounds read low 1 | S. cerevisiae deletion strains, locus YLR039C, strain RIC1, active compounds read low 1.03 | S. cerevisiae deletion strains, locus YLR058C, strain SHM2, active compounds read low 1.01 | S. cerevisiae deletion strains, locus YLR102C, strain apc9, active compounds read low 0.989 | S. cerevisiae deletion strains, locus YLR113W, strain HOG1, active compounds read low 1 | S. cerevisiae deletion strains, locus YLR221C, strain rsa3, active compounds read low 0.989 | S. cerevisiae deletion strains, locus YLR258W, strain gsy2, active compounds read low 1.01 | S. cerevisiae deletion strains, locus YLR262C, strain YPT6 (second series), active compounds read low 0.996 | S. cerevisiae deletion strains, locus YLR262C, strain YPT6, active compounds read low 1.04 | S. cerevisiae deletion strains, locus YLR268W, strain sec22, active compounds read low 1.03 | S. cerevisiae deletion strains, locus YLR320W, strain mms22, active compounds read low 1 | S. cerevisiae deletion strains, locus YLR330W, strain CHS5, active compounds read low 1.01 | S. cerevisiae deletion strains, locus YLR342W, strain FKS1 (second series), active compounds read low 1.01 | S. cerevisiae deletion strains, locus YLR342W, strain FKS1, active compounds read low 0.999 | S. cerevisiae deletion strains, locus YLR357W, strain rsc2, active compounds read low 1.03 | S. cerevisiae deletion strains, locus YLR370C, strain arc18, active compounds read low 1.01 | S. cerevisiae deletion strains, locus YLR371W, strain rom2, active compounds read low 0.99 | S. cerevisiae deletion strains, locus YLR384C, strain iki3, active compounds read low 1.01 | S. cerevisiae deletion strains, locus YLR418C, strain cdc73, active compounds read low 0.989 | S. cerevisiae deletion strains, locus YML016C, strain PPZ1, active compounds read low 1.01 | S. cerevisiae deletion strains, locus YML032C, strain rad52, active compounds read low 0.994 | S. cerevisiae deletion strains, locus YML120C, strain ndi1, active compounds read low 0.987 | S. cerevisiae deletion strains, locus YML124C, strain tub3, active compounds read low 0.999 | S. cerevisiae deletion strains, locus YMR058W, strain fet3, active compounds read low 1.01 | S. cerevisiae deletion strains, locus YMR078C, strain ctf18, active compounds read low 0.994 | S. cerevisiae deletion strains, locus YMR125W, strain sto1, active compounds read low 1.01 | S. cerevisiae deletion strains, locus YMR129W, active compounds read low 1.01 | S. cerevisiae deletion strains, locus YMR205C, strain PFK2, active compounds read low 0.985 | S. cerevisiae deletion strains, locus YMR223W, strain ubp8, active compounds read low 0.977 | S. cerevisiae deletion strains, locus YMR231W, strain pep5, active compounds read low 1 | S. cerevisiae deletion strains, locus YMR263W, strain SAP30, active compounds read low 1.02 | S. cerevisiae deletion strains, locus YMR307W, strain GAS1, active compounds read low 1.04 | S. cerevisiae deletion strains, locus YNL067W, strain RPL9B, active compounds read low 1.01 | S. cerevisiae deletion strains, locus YNL071W, strain lat1, active compounds read low 1.01 | S. cerevisiae deletion strains, locus YNL183C, strain NPR1, active compounds read low 0.958 | S. cerevisiae deletion strains, locus YNL209W, strain ssb2, active compounds read low 1 | S. cerevisiae deletion strains, locus YNL233W, strain BNI4, active compounds read low 1.01 | S. cerevisiae deletion strains, locus YNL248C, strain rpa49, active compounds read low 0.989 | S. cerevisiae deletion strains, locus YNL250W, strain rad50, active compounds read low 0.984 | S. cerevisiae deletion strains, locus YNL271C, strain bni1, active compounds read low 0.995 | S. cerevisiae deletion strains, locus YNL298W, strain CLA4, active compounds read low 0.995 | S. cerevisiae deletion strains, locus YNL307C, strain MCK1, active compounds read low 0.996 | S. cerevisiae deletion strains, locus YNL322C, strain KRE1 (second series), active compounds read low 0.997 | S. cerevisiae deletion strains, locus YNR049C, strain mso1, active compounds read low 1 | S. cerevisiae deletion strains, locus YNR052C, strain pop2, active compounds read low 0.991 | S. cerevisiae deletion strains, locus YOL006C, strain TOP1, active compounds read low 1.01 | S. cerevisiae deletion strains, locus YOL012C, strain htz1 0.983 | S. cerevisiae deletion strains, locus YOL147C, strain pex11, active compounds read low 1 | S. cerevisiae deletion strains, locus YOR001W, strain rrp6, active compounds read low 0.975 | S. cerevisiae deletion strains, locus YOR061W, strain CKA2, active compounds read low 1.02 | S. cerevisiae deletion strains, locus YOR069W, strain VPS5, active compounds read low 1.01 | S. cerevisiae deletion strains, locus YOR070C, strain gyp1, active compounds read low 1 | S. cerevisiae deletion strains, locus YOR080W, strain dia2, active compounds read low 1 | S. cerevisiae deletion strains, locus YOR083W, strain WHI5, active compounds read low 0.983 | S. cerevisiae deletion strains, locus YOR106W, strain vam3, active compounds read low 0.981 | S. cerevisiae deletion strains, locus YOR136W, strain idh2, active compounds read low 0.992 | S. cerevisiae deletion strains, locus YOR144C, strain elg1, active compounds read low 0.998 | S. cerevisiae deletion strains, locus YOR184W, strain ser1, active compounds read low 0.982 | S. cerevisiae deletion strains, locus YOR231W, strain MKK1, active compounds read low 0.971 | S. cerevisiae deletion strains, locus YOR265W, strain rbl2, active compounds read low 1.02 | S. cerevisiae deletion strains, locus YOR270C, strain vph1, active compounds read low 0.997 | S. cerevisiae deletion strains, locus YOR290C, strain snf2, active compounds read low 0.952 | S. cerevisiae deletion strains, locus YOR316C, strain cot1, active compounds read low 0.994 | S. cerevisiae deletion strains, locus YPL051W, strain arl3, active compounds read low 0.993 | S. cerevisiae deletion strains, locus YPL055C, strain LGE1, active compounds read low 1 | S. cerevisiae deletion strains, locus YPL078C, strain atp4, active compounds read low 0.984 | S. cerevisiae deletion strains, locus YPL106C, strain sse1, active compounds read low 0.994 | S. cerevisiae deletion strains, locus YPL240C, strain hsp82, active compounds read low 1.01 | S. cerevisiae deletion strains, locus YPL256C, strain CLN2, active compounds read low 0.998 | S. cerevisiae deletion strains, locus YPR119W, strain clb2, active compounds read low 0.991 | S. cerevisiae deletion strains, locus YPR141C, strain kar3, active compounds read low 0.998 | S. cerevisiae deletion strains, locus YPR163C, strain tif3, active compounds read low 1 | S. cerevisiae deletion strains, locus YPR167C, strain met16, active compounds read low 0.997 | S. cerevisiae deletion strains, strain wtn01, active compounds read low 1.02 | S. cerevisiae strains, strain wild type, active compounds read low 1.01
